Where a structure was tested more than once in an assay, its records may differ in their call. Activity calls are given as the source filed them. The calls were made as follows: active = hit-call score of the fitted dose curve at least 0.9, where 1 is the maximum; inactive = score below 0.9.
experiment: CEETOX_H295R_DOC: CeeTox H295R High-throughput Steroidogenesis Assay for DOC (AID 2283439); settings: actives raise or lower the signal
Description: CEETOX_H295R is a cell-based, multiplexed-readout assay that uses H295R, a human adrenal gland cell line, with measurements taken at 48 hours after chemical dosing in a 96-well plate.CEETOX_H295R_DOC is one of 23 assay component(s) measured or calculated from the CEETOX_H295R assay. It is designed to make measurements of hormone induction, a form of inducible reporter, as detected with absorbance signals by HPLC-MS-MS technology.Data from the assay component CEETOX_H295R_DOC was analyzed into 1 assay endpoint. This assay endpoint, CEETOX_H295R_DOC, was analyzed with bidirectional fitting relative to DMSO as the negative control and baseline of activity. Using a type of inducible reporter, gain or loss-of-signal activity using HPLC-MS-MS was used to understand synthesis of 11-Deoxycorticosterone in H295R cell line at 48hr of chemical exposure. To generalize the intended target to other relatable targets, this assay endpoint is annotated to the steroid hormone intended target family, where the subfamily is glucocorticoids.
Cell culture and media preparation procedures were conducted in accordance with OECD Test No. 456 guidelines, with minor modifications. H295R cells (ATCC CRL-2128) were expanded for 5 passages and frozen in batches in liquid nitrogen. Prior to the steroidogenesis assay, H295R cells were thawed and passed at least 4 times. The maximum passage was 10. Cells were maintained in a 1:1 mixture of DMEM/F12 supplemented with 5ml/L ITS+ Premix (BD Bioscience) and 12.5 ml/L Nu-Serum (BD Bioscience). After seeding cells into 96-well plates at 50-60% confluency, cells were allowed to adhere overnight. Prior to chemical testing, culture medium was replaced with 175 uL medium containing 10 uM forskolin to stimulate steroidogenesis for 48 hours. Following prestimulation, forskolin medium was replaced with medium containing test chemical solubilized in DMSO (ensuring a final concentration of 0.1% DMSO). Test chemicals were incubated for 48 hours, then the medium was removed and split into 2 vials containing approximately 75uL each, and stored at -80 C prior to hormone analysis. For steroid quantification, media samples were shipped to OpAns, LLC (Durham, NC) on dry ice, and samples were thawed to room temperature prior to liquid-liquid extraction. Steroid hormones were extracted from media samples using methyl tertbutyl ether (MTBE). An extra derivatization with dansyl chloride was included for estrogen (estrone and estradiol) detection only. Steroid hormones were separated by HPLC, eluted using a reverse phase C18 gradient with electrospray positive ionization, followed by quantification by tandem mass spectrometry (MS/MS). Data were acquired on a MassHunter Workstation Acquisition version B03.01 (Agilent Technologies, Inc.) and processed using MassHunter Quantitative Analysis for QQQ. Accuracy was determined for each hormone analyte from 3 standards to determine upper and lower limits of quantification (ULOQ and LLOQ, respectively) using a 7-point standard curve. Precision and accuracy of the extraction and quantification methods were calculated as the percent relative standard deviation (%RSD) of the spiked standards and percent spiked standard recovered, respectively. […] Test medium was removed following chemical exposure, and cell viability was evaluated in the same wells by MTT. MTT procedures were as follows: after removal of test medium, 500 uL of 0.5 mg/ml of 3-[4,5-dimethylthiazol-2-y]2,5-diphenyltetrazoliumbromide solution was added to the cells. Following a 4-hour incubation at 37 C and 5% CO2 to allow formazan-crystal formation, the MTT solution was removed and blue formazan salt crystals were solubilized using 500uL anhydrous isopropanol with shaking for 20 minutes. Absorbance was read at 570 and 650nm using a Packard Fusion microplate reader. Background correction of absorbance units was used to determine percent change relative to controls. […]

| Structure (SMILES) | outcome | AC50 |
| --- | --- | --- |
| CC/C(=C(\c1ccccc1)c1ccc(OCCN(C)C)cc1)c1ccccc1 | inactive | 0.222 µM (active) |
| C[C@]12CC[C@@H]3c4ccc(O)cc4CC[C@H]3[C@@H]1CC[C@@H]2O | – | 3.8 µM (active) |
| C#C[C@]1(O)CC[C@H]2[C@@H]3CCc4cc(O)ccc4[C@H]3CC[C@@]21C | inactive | – |
| CC(C)(C)c1cccc(O)c1 | inactive | – |
| CC(=O)c1ccc2ccccc2c1 | inactive | – |
| O=c1cc(-c2ccc(O)cc2)oc2cc(O)cc(O)c12 | – | 7.72 µM (active) |
| CCCCCCCCCCCCN1CCOCC1 | – | 0.549 µM (active) |
| O=C(OCc1ccccc1)c1ccccc1O | inactive | – |
| CC=CC(=O)C1=C(C)C=CCC1(C)C | inactive | – |
| c1coc(CNc2ncnc3nc[nH]c23)c1 | inactive | – |
| CCCc1ccc(O)cc1 | inactive | – |
| COc1ccc2[nH]cc(CCNC(C)=O)c2c1 | inactive | – |
| CCCCCC(=O)O[C@]1(C(C)=O)CC[C@H]2[C@@H]3CCC4=CC(=O)CC[C@]4(C)[C@H]3CC[C@@]21C | inactive | – |
| CC(=N[Si](C)(C)C)O[Si](C)(C)C | inactive | – |
| O=C(c1ccc(OCCN2CCCCC2)cc1)c1c(-c2ccc(O)cc2)sc2cc(O)ccc12 | inactive | – |
| OCCCO | inactive | – |
| c1ccc(OCCOc2ccccc2)cc1 | inactive | – |

From PubChem BioAssay (EPA / NIEHS)
